Assay outcomes: PubChem, The Scripps Research Institute Molecular Screening Center
The list is not random: actives were taken first. Their share in the collection is about 2.8%.
KLK7 zymogen act – proKLK7 (human) activation, primary screen; purified proKLK7, EDANS-DABCYL substrate fluorescence; 100% is mature enzyme control, 0% vehicle; activation, % at 7 µM; 370,000 tested, 0.9% active; AID 652039;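 active = activation above the mean of all tested compounds plus 3 SD, computed per campaign excluding outliers beyond control limits, cut at about 13% in these data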
Target sequence (P49862 whole entry, looked up): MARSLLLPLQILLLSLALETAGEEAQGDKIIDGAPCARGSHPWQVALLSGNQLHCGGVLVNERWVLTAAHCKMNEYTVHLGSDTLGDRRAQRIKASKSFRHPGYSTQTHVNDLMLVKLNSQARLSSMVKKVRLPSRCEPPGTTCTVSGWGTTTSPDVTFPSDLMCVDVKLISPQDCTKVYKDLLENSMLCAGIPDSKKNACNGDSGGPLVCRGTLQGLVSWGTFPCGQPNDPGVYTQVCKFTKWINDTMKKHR
bovine MsrA act – activates bovine MsrA enzyme. activation, % at 10.6 µM. 360,000 tested, 0.3% active. purified bovine MsrA, absorbance read-out; in the data active = activation above about 7.5%
MsrA inhibitor – inhibitors of bovine MsrA; 360,000 tested, 0.75% active; inhibition, % at 15.5 µM; purified bovine MsrA, absorbance read-out; in the data active = inhibition above about 4.5%
SMARCA2 act – SMARCA2 function activation, primary screen; MG213 cells, MMTV-luciferase reporter, dexamethasone, overnight; activation, % at 9.1 µM; 370,000 tested, 1% active; AID 652017; in the data active = activation above about 7.8%
proKLK7 act conf – proKLK7 activation, confirmation; shares compounds with KLK7 zymogen act; purified proKLK7, EDANS-DABCYL substrate fluorescence; scaled: vehicle 0, mature enzyme 100; activation, % at 7 µM; 3,200 tested, 68% active;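 active = activation, as change over the incubation, above the mean of all tested compounds plus 3 SD, cut at about 13% in these data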
EDANS interfere – optically interferes with EDANS-DABCYL signal, flagging KLK7 hits; shares compounds with KLK7 zymogen act; EDANS-DABCYL substrate fluorescence interference, no enzyme, 4 h; solvent 0%, active enzyme control 100%; activation, % at 7 µM; 3,200 tested, 80% active; AID 686952;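 active = activation above the all-compound mean plus 3 SD, ignoring values outside control-based bounds, cut at about 4.8% in these data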;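 also: value is the 4 h activation minus the activation read at time zero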
K7 EDANS ctr – optically interferes with EDANS-DABCYL fluorescence, kallikrein-7 activator counter-screen | shares compounds with KLK7 zymogen act | EDANS-DABCYL peptide fluorescence interference, no enzyme | EC50, µM | 250 tested, 20% active;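 active = compounds that raise the fluorescence signal in this interference counterscreen, with EC50 at or below 10 µM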;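 also: intact quenched peptide substrate alone read at 355 nm excitation and 520 nm emission; signal is fluorescence gain from T0 to T4 after four hours at room temperature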
Of the large screens only hits and unclear results are named; the others gave an inactive call (follow-up assays come after a bar, where shown).

O=C(Nc1ccc(C(=O)O)cc1)/C(=C\c1ccccc1)NC(=O)c1ccco1	none
Cc1cc(=O)oc2c(CN3CCCC3)c(O)c(Cl)cc12	KLK7 zymogen act 46 | proKLK7 act conf 62 | EDANS interfere 72
CCc1nc(SCC(=O)N2CCc3cc(OC)c(OC)cc3C2)c(C#N)cc1C	KLK7 zymogen act 13 | proKLK7 act conf inactive | EDANS interfere inactive
CCC(=O)N/N=C/c1ccc(-c2ccc([N+](=O)[O-])cc2)o1	none
Cn1c(C(=O)NCCN2CCOCC2)cc2c(=O)n3ccccc3nc21	KLK7 zymogen act 60 | proKLK7 act conf 67 | EDANS interfere 74
Cc1ccc(NC(=O)CSCC(=O)OCc2cc(=O)oc3cc(O)ccc23)c(C)c1	KLK7 zymogen act 468.0 | proKLK7 act conf 288.3 | EDANS interfere 306.3
Cc1cc2nc(-c3ccc(SCc4ccccn4)nc3)[nH]c2cc1C	KLK7 zymogen act 127 | proKLK7 act conf 25 | EDANS interfere 16 | K7 EDANS ctr inactive
CCN(CC)C(=O)CC[C@@H]1CC[C@]2(CCCN(Cc3ccccn3)C2)O1	none (no result: bovine MsrA act, MsrA inhibitor)
O=S(=O)(c1ccccc1)N1CCCc2nc(-c3ccc(F)cc3)ccc21	none (no result: bovine MsrA act)
C=CCn1c(SCC(=O)Nc2ccc(-c3nc4ccc(C)cc4s3)cc2)nnc1-c1ccccc1	KLK7 zymogen act 26 | proKLK7 act conf 67 | EDANS interfere 67
COc1c2ccoc2nc2c(OC)c(OCC(O)C(C)(C)O)ccc12 (stereo not given)	KLK7 zymogen act 22 | proKLK7 act conf 41 | EDANS interfere 39
COc1ccc2c(OC)c3ccoc3nc2c1OC	KLK7 zymogen act 27 | proKLK7 act conf 31 | EDANS interfere 62
COC(=O)c1ccc2nc(Nc3nc4ccc(F)cc4s3)sc2c1	none
Cc1cc(NC(=O)c2ccc3sc([C@@H]4O[C@H](CO)[C@H](O)[C@H](O)[C@H]4O)nc3c2)no1	none
Cc1ccc2nc(-c3ccc(NC(=O)CSc4nnc(-c5cccc(Cl)c5)n4Cc4ccco4)cc3)sc2c1	KLK7 zymogen act 70 (no result: bovine MsrA act, MsrA inhibitor) | proKLK7 act conf inactive | EDANS interfere inactive
COc1ccc(N2C(=O)c3[nH]nc(-c4ccccc4)c3C2c2cccc(C(F)(F)F)c2)cc1 (stereo not given)	none (no result: bovine MsrA act)
COCCn1nnnc1CN(Cc1cc2cc(OC)c(OC)cc2[nH]c1=O)C1CCCC1	KLK7 zymogen act 18 | proKLK7 act conf inactive | EDANS interfere inactive
O=C1CC(O)(C(F)(F)F)Oc2c1ccc1ccccc21 (stereo not given)	KLK7 zymogen act 54 | proKLK7 act conf inactive | EDANS interfere 5.3
C/C(=N\NC(=O)c1ccoc1C)c1ccc(Cl)s1	none
CCn1cnc2cc(NS(=O)(=O)c3ccc(C)cc3)ccc21	none
CCc1nnc(NS(=O)(=O)c2ccc(NC(=O)c3ccc([N+](=O)[O-])s3)cc2)s1	none
COC(=O)Cc1cc(=O)oc2cc(O)ccc12	KLK7 zymogen act 50.1 | proKLK7 act conf 75.0 | EDANS interfere 68.7
CCCCNC(=S)N(C)/N=C/c1ccc(OCC(=O)Nc2c(C)cc(C)cc2C)c(OC)c1	none
O=C(c1cnn2c(C(F)(F)F)cc(-c3cccs3)nc12)N1CCCC1	KLK7 zymogen act 16 | proKLK7 act conf 13 | EDANS interfere 14
Cc1oc2c(CN3CCCCC3C)c(O)ccc2c(=O)c1-c1ccccc1 (stereo not given)	KLK7 zymogen act 34 | proKLK7 act conf 47 | EDANS interfere 59
CC(=O)Oc1cc2oc(=O)cc(C)c2cc1OC(C)=O	KLK7 zymogen act 68.1 | proKLK7 act conf 76.7 | EDANS interfere 89.9
CCOC(=O)c1[nH]c2ccc(Br)cc2c1NC(=O)CCN1CCC(C)CC1	none
O=c1[nH]c2cc3c(cc2cc1CN(Cc1nnnn1CC1CCCO1)C1CCCCC1)OCO3 (stereo not given)	KLK7 zymogen act 51 | proKLK7 act conf inactive | EDANS interfere inactive
COc1ccc(OC)c(/C=C/C(=O)Oc2ccc(C(C)=O)cc2)c1	KLK7 zymogen act 15 | proKLK7 act conf 25 | EDANS interfere 32
Cc1cccn2c(=O)c3cc(C(=O)NCCN4CCOCC4)n(C)c3nc12	KLK7 zymogen act 19 | proKLK7 act conf inactive | EDANS interfere inactive
Cc1nn(Cc2cccc(F)c2)c(C)c1NC(=O)c1ccc(COc2ccccc2Cl)cc1	none
O=C(Nc1ccc2c(c1)[nH]c(=O)c1ccccc12)C(F)(F)F	KLK7 zymogen act 211 | proKLK7 act conf 163 | EDANS interfere 153
COc1cccc(CNS(=O)(=O)c2c(C(=O)N3CCCCC3)c(C)n(C)c2C)c1	none
CCCNC(=O)C1(C)CCCN(C(=O)c2cc(C)n(C(C)(C)C)n2)C1 (stereo not given)	none
CC1(C(=O)NS(=O)(=O)C2CC2)CCCN(C(=O)COCc2ccccc2)C1 (stereo not given)	none
CC(C)NCC(O)c1ccc(O)c(O)c1 (stereo not given)	KLK7 zymogen act 35 | proKLK7 act conf 46 | EDANS interfere 51
CC(=O)N(C(C)=O)c1ncc2c([nH]c3ccccc32)c1C#N	KLK7 zymogen act 19 | proKLK7 act conf 25 | EDANS interfere 25
CN(C)C(=O)c1cccc(-c2cnc3c(NC=O)cc(-c4ccccc4N(C)C)cn23)c1	KLK7 zymogen act 105 | proKLK7 act conf 217 | EDANS interfere 237
CCOC(=O)c1nnn(-c2nonc2N)c1COc1ccccc1	none
O=C(O)COc1c(-c2ccco2)oc2ccccc2c1=O	none
COc1ccc(Cl)cc1C(=O)Nc1nc2ccccc2[nH]1	KLK7 zymogen act 27 | proKLK7 act conf inactive | EDANS interfere inactive
O=C(c1ccccc1F)N1CCN(c2ccc([N+](=O)[O-])c3ncccc23)CC1	none
Cc1cc(=O)oc2cc(O)cc(OCc3ccccc3)c12	KLK7 zymogen act 35.4 | proKLK7 act conf 65.8 | EDANS interfere 77.8
Cc1cccn2c(=O)c3cc(C(=O)N4CCN(C(=O)c5ccco5)CC4)n(C)c3nc12	KLK7 zymogen act 20 | proKLK7 act conf 23 | EDANS interfere 35
COc1c2ccoc2nc2c(OC)c(OC[C@@H](O)C(C)(C)O)ccc12	KLK7 zymogen act 24 | proKLK7 act conf 37 | EDANS interfere 40
Nc1nc2nc(-c3ccc(F)cc3)cc(C(F)(F)F)n2n1	KLK7 zymogen act 24 | proKLK7 act conf 17 | EDANS interfere 16
O=C(N/N=C/C=C/c1ccccc1)c1ccc(Br)cc1	none
COc1ccccc1-c1c(C)oc2c(CN3CCCCC3C)c(O)ccc2c1=O (stereo not given)	KLK7 zymogen act 53 | proKLK7 act conf 66 | EDANS interfere 69
Cc1ccc2nc(CNC(=O)C3CCC(=O)N(Cc4ccccc4F)C3)cn2c1 (stereo not given)	none
COc1ccc(S(=O)(=O)Nc2ccc3c(c2)C(=O)N([C@@H](C)CO)C[C@@H](C)[C@H](CN(C)S(=O)(=O)c2ccc(F)cc2)OCCCC[C@H](C)O3)cc1	none
O=C(Nc1ccccc1)C1(c2ccccc2)CC1(Cl)Cl (stereo not given)	none
COc1ccc(-c2nc3ccc(C)cn3c2CC(C)(C)C)cc1OC	none
